KCNQ2 inh: rat KCNQ2 potassium channel inhibitors, primary screen, cell-based, CHO-K1, FluxOR thallium flux, B-score; 1.1% of 310,000 active; B-score at 10 µM; Potassium voltage-gated channel subfamily KQT member 2 (Rattus norvegicus), O88943; 20 min; active compounds read low; AID 2156, 2009;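 active = fluorescence ratio B-score at most minus 3 library SDs, with starting brightness B-score within 2 library SDs, cut at about -5.5 in these data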
Target sequence (O88943 whole entry, looked up): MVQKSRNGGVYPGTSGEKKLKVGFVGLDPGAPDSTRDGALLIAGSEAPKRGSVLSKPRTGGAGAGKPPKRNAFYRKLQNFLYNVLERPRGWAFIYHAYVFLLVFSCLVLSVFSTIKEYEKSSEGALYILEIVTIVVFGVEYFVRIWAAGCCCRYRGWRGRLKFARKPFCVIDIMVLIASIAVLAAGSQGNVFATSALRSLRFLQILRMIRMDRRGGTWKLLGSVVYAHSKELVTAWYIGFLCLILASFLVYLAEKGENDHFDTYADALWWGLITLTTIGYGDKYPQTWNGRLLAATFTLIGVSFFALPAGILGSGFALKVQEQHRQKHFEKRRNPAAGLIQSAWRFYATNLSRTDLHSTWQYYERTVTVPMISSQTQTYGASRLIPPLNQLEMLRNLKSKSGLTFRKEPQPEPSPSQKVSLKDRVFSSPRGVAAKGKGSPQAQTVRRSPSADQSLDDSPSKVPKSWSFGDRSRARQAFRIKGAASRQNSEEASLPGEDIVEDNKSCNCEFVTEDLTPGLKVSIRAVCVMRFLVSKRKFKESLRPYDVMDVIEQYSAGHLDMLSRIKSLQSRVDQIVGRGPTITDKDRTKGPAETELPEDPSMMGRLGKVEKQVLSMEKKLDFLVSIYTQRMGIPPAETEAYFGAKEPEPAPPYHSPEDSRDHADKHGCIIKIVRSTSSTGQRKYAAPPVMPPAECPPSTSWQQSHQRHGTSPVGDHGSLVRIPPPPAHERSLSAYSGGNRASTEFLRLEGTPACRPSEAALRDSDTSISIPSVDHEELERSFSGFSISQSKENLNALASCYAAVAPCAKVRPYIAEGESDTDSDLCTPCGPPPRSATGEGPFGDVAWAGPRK
KCNQ2 pot: potentiators of rat KCNQ2 potassium channel | Potassium voltage-gated channel subfamily KQT member 2 (Rattus norvegicus), O88943 | CHO-K1 KCNQ2, FluxOR thallium flux fluorescence; active compounds read high | B-score at 10 µM | 0.54% of 310,000 active;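 active = fluorescence ratio B-score at least 3 SD of library B-scores, with initial fluorescence B-score within 3 of them, cut at about 5.3 in these data; same plate scores as AID 2156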;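 also: B-score of peak minus minimum over baseline fluorescence ratio after K+ and Tl+ stimulus; positive B-score means potentiation of KCNQ2 with more thallium influx and brighter signal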
* hit, by the source's call; i = inactive; x = no result shown. Compounds with a hit are over-represented: about 1.6% of the library has one in this group of screens.

SMILES	KCNQ2 inh	KCNQ2 pot
COc1cccc(OC)c1C(=O)Nc1ccc(C(=O)NCc2ccccc2)cc1	i	0.07
CCC(C)(C)n1nnnc1C(c1cc2ccc(OC)cc2[nH]c1=O)N1CCc2ccccc21 (centres undefined)	-6.1*	-6.1
CC(C)NC(=O)CC(c1ccccc1)c1cc(Br)ccc1O (centres undefined)	i	2.8
CCc1nnc(NC(=O)C2CCCN2C(=O)Nc2ccc(Cl)cc2)s1 (centres undefined)	i	0.22
CCOC(=O)C1(CC2CC2)CCN(C(=O)c2cccnc2C)CC1	-6.4*	-6.4
CCOc1cc(CNCc2cccs2)cc(Br)c1OCC	i	x
CC1Cc2c([nH]c3ccccc23)C(=O)N1 (centres undefined)	i	x
CCc1cc(C(=O)N2CCCC(C(=O)c3cccc4ccccc34)C2)n(C)n1 (centres undefined)	i	3.4
O=C(NC(NCc1cccnc1)C(Cl)(Cl)Cl)c1cccc2ccccc12 (centres undefined)	-6.3*	-6.3
Nc1ccccc1C(=O)NNc1ncc(C(F)(F)F)cc1Cl	i	x
CC(=O)OCC[C@H](NS(=O)(=O)OCC(Cl)(Cl)Cl)c1ccccc1	i	2.1
COC(=O)CCSc1nc(N2CCOCC2)c2c(c1C#N)CC(C)(C)OC2	i	1.8
COCCCNC(=O)CNC(=S)N(Cc1ccccc1F)C1CCCCC1	i	x
CN(CC(=O)Nc1cc(Cl)cc(Cl)c1)Cc1cccs1	-5.6*	-5.6
CCN1C(=O)[C@H]2[C@@H](c3ccc(-c4ccccc4)cc3)N3CCC[C@@]3(C(=O)OC)[C@H]2C1=O	i	x
COc1ccccc1N1CCN(C(=O)C(Sc2ccccc2)c2ccccc2)CC1 (centres undefined)	-5.7*	-5.7
COc1ccc(NC(=O)CSCC(=O)Nc2cc(Cl)ccc2N2CCOCC2)cc1	i	4.7
CCNc1nc(NCC)n2c(SCC(=O)c3ccccc3F)nnc2n1	i	1.8
O=C(/C=C/c1ccc(F)cc1)N1CCN(c2ccccn2)CC1	i	0.01
CC(C)(C)NC(=O)c1cc([N+](=O)[O-])ccc1N1CCCCC1	i	0.03
CC(C)c1cccc(C(C)C)c1NC(=O)CN1CCCC1	i	x
CCOCCCNCc1cc(Cl)cc(Cl)c1OCC	i	1.6
CCc1nc2ccccc2c(C(=O)OCCN2C(=O)c3ccccc3C2=O)c1C	-9.6*	-9.6
O=C(O)c1ccccc1NC(=S)NC(=O)c1sc2ccccc2c1Cl	i	0.83
CCCCCCCCNc1nc(Cl)nc(NCc2ccco2)n1	i	0.34
SMILES	KCNQ2 inh	KCNQ2 pot
COCC(=O)N1CCC(Oc2ccc(C(=O)N(C)CCCC3CCCC3)cc2)CC1	i	0.07
CC1CC(C)CN(C(=O)C(Cc2ccccc2)n2cccc2)C1 (centres undefined)	-6.5*	-6.5
CCc1nc(SCC(=O)NCCc2ccccc2)c2c(=O)n(C)c(=O)n(C)c2n1	i	0.86
COC(=O)c1ccc(COc2ccccc2/C=C(\C#N)C(=O)Nc2c(C)cc(C)cc2C)cc1	-7.2*	-7.2
CCn1c(CNc2nc3ccccc3n2C(C)C)nc2ccccc21	-8.3*	-8.3
CCOC(=O)CC1C(=O)NCCN1c1nc2ccc(C)cn2c(=O)c1/C=C1\SC(=S)N(C(C)CC)C1=O (centres undefined)	-7.7*	-7.7
CC(C)Cn1c(=O)c(C(=O)N/N=C/c2cccc(F)c2)c(O)c2ccccc21	i	x
CC(C(=O)N(C)c1ccccc1)N1CCN(C(=O)c2ccccc2)CC1 (centres undefined)	i	1.6
O=[N+]([O-])c1ccc(N2CCC(=NOCc3ccc(Cl)cc3)CC2)cc1	-5.7*	-5.7
O=C(C1=C[C@@H](c2ccc(C(F)(F)F)cc2)C[C@@H](OCc2ccc(CO)cc2)O1)N1CCN(Cc2ccc3c(c2)OCO3)CC1	i	x
Cc1sc2ncn(-n3c(C)ccc3C)c(=O)c2c1C	-5.7*	-5.7
CCN(CC)S(=O)(=O)c1cccc(C(=O)NC(C(=O)NC2=NCCS2)C(C)C)c1 (centres undefined)	i	0.24
Cn1nnnc1SCc1ccc([N+](=O)[O-])cc1	i	x
COC(=O)CN(c1ccc(F)cc1)S(=O)(=O)c1ccccc1	i	0.81
C=CCn1c(CSCc2ccc(Cl)cc2)nnc1SCC(=O)NCc1ccccc1	-6.5*	-6.5
CC(=O)c1ccc(S(=O)(=O)N2CCC3(CC2)CC(=O)c2ccccc2O3)cc1	i	x
Cc1ccc(-c2noc(CN(C(=O)C(c3ccccc3)c3ccccc3)C(C)C)n2)cc1	i	x
Brc1ccc(CSc2nnc(-c3ccccn3)n2Cc2ccco2)cc1	i	x
CC(=O)NCC(=O)N1CCCC(C(=O)c2ccc(Oc3ccccc3)cc2)C1 (centres undefined)	i	x
COc1ccc(NC(=O)c2c[nH]n3c(=O)cc(C4CCN(C(=O)OC(C)(C)C)CC4)nc23)cc1Cl	i	6.3*
Cc1c(S(=O)(=O)Nc2ccc(Oc3ccccc3)cc2)c(=O)n(C)c(=O)n1C	i	x
Cc1ccc(C(OCC(O)CN2CCCCC2CO)c2ccccc2)cc1 (centres undefined)	i	0.03
O=C(NCC(c1ccco1)N1CCc2ccccc2C1)C(=O)Nc1cc(F)ccc1F (centres undefined)	-6.2*	-6.2
CC1CCCCC1NC(=O)C1CCN(S(=O)(=O)c2cccc3nonc23)CC1 (centres undefined)	i	0.25
COc1cccc(NC(=O)CSc2nc3c(sc4ccccc43)c(=O)n2CCCN2CCCC2)c1	-6.7*	-6.7
SMILES	KCNQ2 inh	KCNQ2 pot
Cc1onc(-c2ccccc2)c1C(=O)Nc1ccccc1NC(=O)c1c(-c2ccccc2)noc1C	i	x
O=C(NCc1csc(-c2ccccc2)n1)c1cc(F)cc2c1OCOC2	-6.1*	-6.1
COc1ccc(N2CCN(C(=O)c3c(C)nn(-c4ccccc4)c3C)CC2)cc1	i	x
COC(CNC(=O)C1CC(=O)N(CCc2ccc(C)cc2)C1)OC (centres undefined)	i	x
O=C(CSc1nc2ccccc2c(=O)n1NC(=O)Cc1ccccc1)NCc1ccccc1	i	0.8
CCNC(=S)/N=C(/Nc1ccc(OC)cc1)Nc1nc(C)cc(C)n1	i	x
CC(C)C(=O)N1CCN(c2ccccc2NC(=O)c2cccc3ccccc23)CC1	-7.3*	-7.3
Cc1cc(C)c(C#N)c(OCC(=O)c2ccccc2)n1	i	0.86
COc1cc(-c2csc(N3CCOCC3)n2)cc(OC)c1OC	i	0.33
COc1ccc(C)cc1NC(=O)C(Sc1nnc(-c2ccncc2)n1-c1ccc(Cl)cc1)c1ccccc1 (centres undefined)	-7.9*	-7.9
Cc1cc(C)n(-c2nc3ccccc3nc2NCCc2ccccc2)n1	-7.5*	-7.5
O=C(C1=C[C@@H](c2ccc(Br)cc2)C[C@@H](OCCCCO)O1)N1CCN(Cc2ccc3c(c2)OCO3)CC1	-6.2*	-6.2
COC(=O)c1c(C(=O)OC)c(-c2cccc(F)c2)n2c1CS(=O)(=O)C2	i	0.08
CCN=C(NCC)SC1CC(=O)N(c2ccccc2)C1=O (centres undefined)	i	x
CCOc1ccccc1N(CC(=O)N1CCCC1)S(C)(=O)=O	i	0.18
CCN(CC)S(=O)(=O)c1ccc(N2CCCCC2)c(NC(=O)/C=C/c2cc(OC)c(OC)c(OC)c2)c1	-6.4*	-6.4
CCOc1ccc(C(C)NC(=O)C2CCCC2)cc1 (centres undefined)	i	1.5
Cc1sc2nc(CSc3ccccc3)nc(N3CCOCC3)c2c1C	-5.9*	-5.9
COc1cc(OC)c(OC)cc1CCC(C)NC(=O)Cc1ccccc1 (centres undefined)	i	0.09
O=C(CNC(=O)c1cc(S(=O)(=O)N2CCCCC2)ccc1N1CCOCC1)Nc1ccc(F)c(F)c1	i	x
Cn1c(=O)c2[nH]c(COc3ccc(C(C)(C)C)cc3)nc2n(C)c1=O	i	1.9
N/C(=N\OC(=O)c1csnn1)c1ccc(C(F)(F)F)cc1	i	x

Bioassay records deposited in PubChem BioAssay by Johns Hopkins Ion Channel Center.
